ALOX12 inh = inhibitors of human 12S-lipoxygenase ALOX12. AID 1671190. Potency, µM (highest dose often 108 µM), without a hit: top-dose activity change, negative = inhibition, most hits filed as inhibitors. 580,000 tested, 1.1% active. purified 12hLO, xylenol orange hydroperoxide absorbance; note: % is set by controls: 0 for no effect and ±100 for the full control effect
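Purified human 12hLO at 150 nM in 25 mM Hepes, 0.01% Triton X-100, pH 7.0, preincubated 15 min at room temperature with compound. Reaction started with 40 uM arachidonic acid, 30 min at room temperature. Hydroperoxide measured by Fe-xylenol orange, 573/405 nm absorbance ratio.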
Glioma ERSR ind = ER stress response induction in glioma. U87-MG GRP78 promoter luciferase reporter, 16 h. Potency, µM, for inactives: top-dose activation, actives largely listed as activators. 420,000 tested, 0.02% active. AID 602332; note: series mostly up to about 76 µM; % of control where 0% means no effect; nearly all actives have a fitted effect of over 35% in size
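Stably transfected U87-MG human glioma cells carrying a GRP78-based luminescent sensor were seeded at 1000 cells/well, pin-dosed with compounds and incubated 16 h. Luciferase reagent was then added, and end-point luminescence was read after 10 min at room temperature.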
Sfp PPTase inh = blocks B. subtilis Sfp PPTase activity. Q9F4F7. Potency, µM, without a hit: largest response in the series, negative = inhibition, actives largely listed as inhibitors. 310,000 tested, 3.5% active. Biochemical Sfp PPTase activity, qHTS;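 note: the enzyme is Sfp with the accession as filed and its product quenches rhodamine fluorescence; 0% = enzyme reaction without inhibitor and -100% = no enzyme wells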
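Fluorescence-quenching assay with 15 nM Sfp, 5 uM rhodamine-CoA and 12.5 uM BHQ-2-labelled ybbR peptide in pH 7.6 Hepes/MgCl2 buffer. Enzyme was pre-incubated with compound for 15 min at room temperature. Rate was taken from the 30-min fluorescence change (525/598 nm).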
G9a inh = blocks human histone lysine methyltransferase G9a; Q96KQ7; G9a H3K9 monomethylation, AlphaScreen, 2 h; Potency, µM (titrated, usually from 102 µM), inactives show at the highest dose activity, negative = inhibition, actives largely listed as inhibitors; 350,000 tested, 8.8% active; note: % is set by controls: 0 for no effect and ±100 for the full control effect; nearly all actives have a fitted effect of over 75% in size
Target sequence (Q96KQ7 913-1193 limits assumed): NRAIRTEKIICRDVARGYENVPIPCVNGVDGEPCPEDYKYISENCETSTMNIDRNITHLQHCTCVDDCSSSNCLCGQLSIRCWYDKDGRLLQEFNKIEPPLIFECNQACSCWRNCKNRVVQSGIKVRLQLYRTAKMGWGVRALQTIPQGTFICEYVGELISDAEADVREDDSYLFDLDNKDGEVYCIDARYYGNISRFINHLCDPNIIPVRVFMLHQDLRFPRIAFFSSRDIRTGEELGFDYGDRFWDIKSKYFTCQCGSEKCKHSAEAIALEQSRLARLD
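Quantitative HTS format: methyltransferase activity on a biotin-tagged H3K9 peptide is measured by AlphaScreen, using a rabbit anti-monomethyl-H3K9 antibody with streptavidin donor and anti-IgG acceptor beads. Final levels are 20 nM enzyme, 500 nM peptide, 20 uM SAM; 2 h RT.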
VDR inhibitor = vitamin D3 receptor (human) inhibition | P11473 | VDR-SRC2-3 peptide fluorescence polarization, 2 h | Potency, µM, inactives show max response, negative = inhibition, usual class: inhibitors | 400,000 tested, 0.93% active | AID 504847; note: % is set by controls: 0 for no effect and ±100 for the full control effect
Target sequence (P11473 whole entry, looked up): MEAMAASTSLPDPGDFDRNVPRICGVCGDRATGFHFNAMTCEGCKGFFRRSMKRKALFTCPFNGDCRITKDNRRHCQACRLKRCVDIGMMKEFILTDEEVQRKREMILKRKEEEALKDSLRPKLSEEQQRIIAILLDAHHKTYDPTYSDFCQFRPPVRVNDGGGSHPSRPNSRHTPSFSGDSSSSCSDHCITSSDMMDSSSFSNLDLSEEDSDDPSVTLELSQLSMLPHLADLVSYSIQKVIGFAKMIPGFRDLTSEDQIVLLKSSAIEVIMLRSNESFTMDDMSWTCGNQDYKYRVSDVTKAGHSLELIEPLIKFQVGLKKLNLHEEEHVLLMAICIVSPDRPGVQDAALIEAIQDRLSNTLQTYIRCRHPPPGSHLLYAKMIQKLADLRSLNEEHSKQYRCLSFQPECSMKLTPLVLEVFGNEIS
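The screen uses fluorescence polarization to detect compounds that interfere with recruitment of the SRC2-3 coactivator peptide to VDR; plates are read after 2 h at room temperature.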
* marks the source's active call; other numbers are inactive results; [ ] = remark or other dose. Only a selection was taken, and hits are over-represented in it overall. Calls come from the whole dose curve; as a rule, active = well fitted curve in the direction sought with a large enough effect; inconclusive = small, poorly fitted or top-dose-only effect, or another doubt; inactive = no such curve, though single readings can be large; an effect the other way counts as inactive or inconclusive. Potency is the fitted concentration of half-maximal effect.

Cc1nn(-c2ccccn2)c2nc(-c3cccs3)cc(C(=O)NCc3ccco3)c12 was read as ALOX12 inh 8%, Glioma ERSR ind 2%, Sfp PPTase inh inconclusive, G9a inh 45µM* and VDR inhibitor -14%.
For CCOc1ccc(CNc2ccc(N3CCCC3)cc2)cc1 the results were ALOX12 inh inconclusive, Glioma ERSR ind -4%, Sfp PPTase inh inconclusive, G9a inh inconclusive and VDR inhibitor 4µM*.
For CN(C)c1ncnc2sc3c(c12)CCN(S(=O)(=O)c1ccccc1)C3 the results were ALOX12 inh -2%.
For CC(C)C[C@H]1CNC(=S)N1C[C@H]1CCCN1C[C@H](Cc1ccc(O)cc1)N1C[C@H](Cc2ccc(O)cc2)N(CCc2ccccc2)C1=S the results were ALOX12 inh 45µM* and Glioma ERSR ind -6%.
For COc1cc(/C=C/c2ccc3cccc(OC)c3n2)ccc1OC(C)=O the results were ALOX12 inh -4%.
For Cc1cccc(NC(=O)c2cc(-c3ccco3)nc3ccccc23)n1 the results were ALOX12 inh 28µM*, Glioma ERSR ind -3%, Sfp PPTase inh 22µM*, G9a inh 32µM* and VDR inhibitor -12%.
For CC(C)CCN1C(=O)CC[C@]2(C(=O)N3CCC(N4CCCCC4)CC3)CCCC[C@@H]12 the results were ALOX12 inh 35%.
Screening Cc1cc(NS(=O)(=O)c2ccc(NC(=S)NC(=O)c3ccccc3)cc2)no1 returned ALOX12 inh 16µM*, Glioma ERSR ind 1%, Sfp PPTase inh -7%, G9a inh inconclusive and VDR inhibitor -11%.
`NC(=S)N/N=C1\CC(c2ccc3c(c2)OCCCO3)Oc2ccc(F)cc21` (stereo not drawn) gave ALOX12 inh 6.3µM*, Glioma ERSR ind -4%, Sfp PPTase inh 1% and VDR inhibitor -27%.
O=C(NC[C@H]1Cn2c(-c3ccc4c(c3)OCCO4)cnc2CO1)Nc1ccccc1 was read as ALOX12 inh 89%[176 µM].
For COc1ccc(CNC(=O)c2ccc(N(C)S(=O)(=O)c3ccc(C)cc3)cc2)cc1 the results were ALOX12 inh inactive, Glioma ERSR ind -2%, Sfp PPTase inh 6% and VDR inhibitor 2%.
Screening CCOc1ccc(-n2c(-c3ccc(OC)cc3)cc3c2CC(C)(C)CC3=O)cc1 returned ALOX12 inh -69%, Glioma ERSR ind -1%, G9a inh 14µM* and VDR inhibitor -14%.
For CCN(C(=O)c1sc2nc3n(c(=O)c2c1C)CCCCC3)c1ccccc1 the results were ALOX12 inh 9%.
For CCOc1ccc2nc(N(CCCN(C)C)C(=O)c3ccc4c(c3)CCCC4)sc2c1 the results were ALOX12 inh inconclusive, Glioma ERSR ind -6%, Sfp PPTase inh -24%, G9a inh 45µM* and VDR inhibitor 24%.
COc1cc(OC)c(C(=O)Nc2nc(C)c(C)s2)cc1OC was read as ALOX12 inh -36%.
Screening O=C(N/N=C/c1ccoc1)c1ccc(Cl)cc1 returned ALOX12 inh -10%, Glioma ERSR ind 1%, Sfp PPTase inh 50µM*, G9a inh 45µM* and VDR inhibitor -4%.
`CC(=O)c1cccc(S(=O)(=O)Nc2ccc(N3CCOCC3)cc2)c1` gave ALOX12 inh -4%, Glioma ERSR ind -3%, Sfp PPTase inh 6%, G9a inh 50µM* and VDR inhibitor 9%.
For COc1ccc(CNC(=O)COC(=O)/C=C/c2ccco2)cc1 the results were ALOX12 inh -10%, Glioma ERSR ind -2%, Sfp PPTase inh inconclusive, G9a inh 56µM* and VDR inhibitor 5%.
For CC(C)C(=O)/C(C#N)=C\c1ccc(OCc2cccc(F)c2)cc1 the results were ALOX12 inh -33%.
COc1cccc(/C=C(\C#N)c2nc3ccccc3[nH]2)c1OC was read as ALOX12 inh -48%.
Cc1cc(CNC(=O)CCc2ncc(-c3ccccc3)o2)ccc1F was read as ALOX12 inh 7%.
For CS(=O)(=O)N1CCC(C(=O)Nc2cccc(OCc3ccc(F)cc3)c2)CC1 the results were ALOX12 inh 6%.
For CCOc1ccc(N2C(=O)CC(/C=C3/N(C)c4ccccc4C3(C)C)C2=O)cc1 (stereo not drawn) the results were ALOX12 inh -28%, Glioma ERSR ind -1%, Sfp PPTase inh 0%, G9a inh 14µM* and VDR inhibitor -13%.
For N#Cc1ccc(C(=O)Nc2ccccc2C(=O)NCCc2ccccc2)cc1 the results were ALOX12 inh 2%.
For CCN(CC)S(=O)(=O)c1ccc2oc(Nc3ccccc3)nc2c1 the results were ALOX12 inh 4%, Glioma ERSR ind 3%, Sfp PPTase inh -5%, G9a inh 32µM* and VDR inhibitor 3%.
Screening C=CCNC(=O)c1nc(-c2ccc3[nH]ccc3c2)no1 returned ALOX12 inh -4%.
CCN1CCN(c2cc(=O)n(C3CCCCC3)c(=O)[nH]2)CC1 was read as ALOX12 inh 11%[57.4 µM], Glioma ERSR ind -3%, Sfp PPTase inh 20%, G9a inh 50µM* and VDR inhibitor -12%.
O=C(N/N=C/c1ccc(Cl)cc1Cl)c1ccc(-n2cnnn2)cc1 was read as ALOX12 inh 31%, Glioma ERSR ind 0%, G9a inh 1%[12.7 µM] and VDR inhibitor 1%.
`CN1C(=O)Cc2cc(C(=O)NC3CCCCC3)ccc21` gave ALOX12 inh 45%.
For COc1cc(/C=C2\CCn3c2nc2cc(C(=O)O)ccc2c3=O)ccc1OC(F)F the results were ALOX12 inh -1%, Glioma ERSR ind -3%, Sfp PPTase inh 7%, G9a inh 89µM* and VDR inhibitor -22%.
`Nc1n[nH]c(=S)n1/N=C1/C(=O)Nc2ccccc21` gave ALOX12 inh inconclusive, Glioma ERSR ind -2%, Sfp PPTase inh 11µM*, G9a inh 1µM* and VDR inhibitor inconclusive.
Screening CC(=O)NC(=S)Nc1sc2c(c1C#N)CCCCC2 returned ALOX12 inh -30%, Glioma ERSR ind -4%, Sfp PPTase inh 50µM*, G9a inh 45µM* and VDR inhibitor -12%.
Screening COc1cc(/C=C2\CC/C(=C\c3cc(OC)c(O)c(OC)c3)C2=O)cc(OC)c1O returned ALOX12 inh 20µM*, Glioma ERSR ind -6%, Sfp PPTase inh 45µM*, G9a inh 2.5µM* and VDR inhibitor -14%.
`CC(=O)C1=C(C)NC(SCC(=O)c2cc(Cl)ccc2Cl)=C(C#N)C1c1ccco1` (stereo not drawn) gave ALOX12 inh inconclusive, Glioma ERSR ind -1%, Sfp PPTase inh 35µM*, G9a inh 32µM* and VDR inhibitor 36%.

Source: PubChem BioAssay
